Several values for one entry are separate records, joined by “and”; a condition that tells them apart may be missing. Equal entries are not always repeated. Activity calls are given as the source filed them. Rule for the calls: active = hit-call score of the fitted dose curve at least 0.9, where 1 is the maximum; inactive = score below 0.9.

In general, AC50 refers to the concentration giving half of the maximal activity seen.

The nature of one experiment: BSK_3C_VCAM1: BioMAP Diversity Plus: 3C Assay for Vascular cell adhesion molecule 1 (VCAM1) Biomarker Activity (AID 2282999). Particulars: BioMAP 3C HUVEC, VCAM1 ELISA, cytokine-stimulated; actives raise or lower the signal. The method in brief:
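Human umbilical vein endothelial cells (3C system), biomarker read by ELISA 24 h after dosing; bidirectional fit against DMSO baseline. Cytotoxicity tracked by SRB total-protein staining in parallel cultures at biomarker time.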
(ELISA stands for enzyme-linked immunosorbent assay.)
`CCCCC(CC)CN1C(=O)C2C3C=CC(C3)C2C1=O` (stereo not given): the result was inactive.

As for `O=C(O)C1(C(=O)Nc2ccc(Cl)cc2Cl)CC1`, the outcome was inactive.

Consider `COC(=O)c1ccccc1C(=O)O`, for which the outcome was inactive.

For `c1ccc(Nc2ccccc2)cc1`, the outcome was inactive.

For `CCOC(=O)NCCOc1ccc(Oc2ccccc2)cc1`, the outcome was inactive.

In the case of `CC(C)(c1ccc(O)cc1)c1ccc(O)cc1`, the result was inactive.

Consider `O=C(Nc1ccc([N+](=O)[O-])cc1Cl)c1cc(Cl)ccc1O`, for which the AC50 was 0.189 µM (active).

Consider `COC(=O)c1cccc(C)c1S(=O)(=O)NC(=O)Nc1nc(OCC(F)(F)F)nc(N(C)C)n1`, for which the result was inactive.

`CCCCOC(=O)[C@@H](C)Oc1ccc(Oc2ccc(C(F)(F)F)cn2)cc1`: the outcome was inactive.

On to `O=C(c1ccc(O)cc1O)c1ccc(O)cc1O`, for which the outcome was inactive.

Consider `CC(C)(C)[C@@H](O)[C@@H](Cc1ccc(Cl)cc1)n1cncn1`, for which the outcome was inactive.

`c1ccc2[nH]c(-c3cscn3)nc2c1`: the outcome was inactive.

Consider `CCOC(=O)C(C)Oc1ccc(Oc2nc3ccc(Cl)cc3o2)cc1` (stereo not given), for which the outcome was inactive.

Turning to `CCC(C)OC(=O)N1CCCCC1CCO` (stereo not given), the outcome was inactive.

On to `N#CSCSc1nc2ccccc2s1`, for which the AC50 was 6.63 µM (active) and 10.3 µM (active).

Consider `CCN(Cc1c(F)cccc1Cl)c1c([N+](=O)[O-])cc(C(F)(F)F)cc1[N+](=O)[O-]`, for which the result was inactive.

For `CC(C)CCCCCCc1ccc(O)cc1`, the AC50 is 7.98 µM (active).

Turning to `CCNc1nc(N)nc(Cl)n1`, the result was inactive.

Regarding `COC(=O)c1c(Cl)nn(C)c1S(=O)(=O)NC(=O)Nc1nc(OC)cc(OC)n1`, the result was inactive.

As for `C[C@]12C[C@H](O)[C@H]3[C@@H](CCC4=CC(=O)CC[C@@]43C)[C@@H]1CC[C@@H]2C(=O)CO`, the outcome was inactive.

Turning to `C#C[C@]1(O)CC[C@H]2[C@@H]3CCC4=CC(=O)CC[C@@H]4[C@H]3CC[C@@]21CC`, the result was inactive.

Take `CCCN(CCC)c1c([N+](=O)[O-])cc(C(F)(F)F)c(N)c1[N+](=O)[O-]`: the AC50 was 30.8 µM (active).

As to `COC(=O)c1ccc(CNS(C)(=O)=O)cc1S(=O)(=O)NC(=O)Nc1nc(OC)cc(OC)n1`, the outcome was inactive.

On to `CCSC(=O)N(CC(C)C)CC(C)C`, for which the outcome was inactive.

For the molecule `CCCOC(=O)c1ccc(C(=O)OCCC)nc1`, the result was inactive.

Regarding `COC(=O)c1ccccc1S(=O)(=O)NC(=O)Nc1nc(OC(F)F)cc(OC(F)F)n1`, the outcome was inactive.

In the case of `CCCCOC(=O)C(C)Oc1ccc(Oc2ccc(C(F)(F)F)cn2)cc1` (stereo not given), the result was inactive.

As to `COc1nc(C)nc(NC(=O)NS(=O)(=O)c2ccccc2OCCCl)n1`, the outcome was inactive.

For the molecule `O=C(c1ccccc1)C1CCCCC1`, the outcome was inactive.

As to `CC(=O)S[C@@H]1CC2=CC(=O)CC[C@]2(C)[C@H]2CC[C@@]3(C)[C@@H](CC[C@@]34CCC(=O)O4)[C@H]12`, the AC50 was 29.5 µM (active).

A short description of the next experiment: BSK_4H_Eotaxin3: BioMAP Diversity Plus: 4H Assay for Eotaxin 3 Biomarker Activity (AID 2283000).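 For outcome: CCL26 protein level quantified by ELISA in parallel with SRB cytotoxicity check.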 The following applies: primary human endothelial cells (HUVEC); actives raise or lower the signal. The method in brief:
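HUVEC, 24 h post-dose, ELISA for Eotaxin-3/CCL26. Gain or loss of signal fitted bidirectionally vs DMSO baseline.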
In the case of `CCCCC(CC)CN1C(=O)C2C3C=CC(C3)C2C1=O` (stereo not given), the result was inactive.

For `O=C(O)C1(C(=O)Nc2ccc(Cl)cc2Cl)CC1`, the outcome was inactive.

In the case of `COC(=O)c1ccccc1C(=O)O`, the outcome was inactive.

Turning to `c1ccc(Nc2ccccc2)cc1`, the outcome was inactive.

With `CCOC(=O)NCCOc1ccc(Oc2ccccc2)cc1`, the result was inactive.

In the case of `CC(C)(c1ccc(O)cc1)c1ccc(O)cc1`, the outcome was inactive.

Regarding `O=C(Nc1ccc([N+](=O)[O-])cc1Cl)c1cc(Cl)ccc1O`, the AC50 is 0.148 µM (active).

For `COC(=O)c1cccc(C)c1S(=O)(=O)NC(=O)Nc1nc(OCC(F)(F)F)nc(N(C)C)n1`, the outcome was inactive.

Turning to `CCCCOC(=O)[C@@H](C)Oc1ccc(Oc2ccc(C(F)(F)F)cn2)cc1`, the result was inactive.

For `O=C(c1ccc(O)cc1O)c1ccc(O)cc1O`, the outcome was inactive.

With `CC(C)(C)[C@@H](O)[C@@H](Cc1ccc(Cl)cc1)n1cncn1`, the result was inactive.

Regarding `c1ccc2[nH]c(-c3cscn3)nc2c1`, the result was inactive.

As to `CCOC(=O)C(C)Oc1ccc(Oc2nc3ccc(Cl)cc3o2)cc1` (stereo not given), the outcome was inactive.

Regarding `CCC(C)OC(=O)N1CCCCC1CCO` (stereo not given), the result was inactive.

Turning to `N#CSCSc1nc2ccccc2s1`, the AC50 was 2.64 µM (active) and 9.47 µM (active).

With `CCN(Cc1c(F)cccc1Cl)c1c([N+](=O)[O-])cc(C(F)(F)F)cc1[N+](=O)[O-]`, the result was inactive.

Turning to `CC(C)CCCCCCc1ccc(O)cc1`, the AC50 is 10.6 µM (active).

Regarding `CCNc1nc(N)nc(Cl)n1`, the result was inactive.

Consider `COC(=O)c1c(Cl)nn(C)c1S(=O)(=O)NC(=O)Nc1nc(OC)cc(OC)n1`, for which the result was inactive.

As for `C[C@]12C[C@H](O)[C@H]3[C@@H](CCC4=CC(=O)CC[C@@]43C)[C@@H]1CC[C@@H]2C(=O)CO`, the outcome was inactive.

`C#C[C@]1(O)CC[C@H]2[C@@H]3CCC4=CC(=O)CC[C@@H]4[C@H]3CC[C@@]21CC`: the outcome was inactive.

Turning to `CCCN(CCC)c1c([N+](=O)[O-])cc(C(F)(F)F)c(N)c1[N+](=O)[O-]`, the AC50 was 30.3 µM (active).

Consider `COC(=O)c1ccc(CNS(C)(=O)=O)cc1S(=O)(=O)NC(=O)Nc1nc(OC)cc(OC)n1`, for which the result was inactive.

For `CCSC(=O)N(CC(C)C)CC(C)C`, the outcome was inactive.

For `CCCOC(=O)c1ccc(C(=O)OCCC)nc1`, the result was inactive.

As to `COC(=O)c1ccccc1S(=O)(=O)NC(=O)Nc1nc(OC(F)F)cc(OC(F)F)n1`, the outcome was inactive.

Consider `CCCCOC(=O)C(C)Oc1ccc(Oc2ccc(C(F)(F)F)cn2)cc1` (stereo not given), for which the result was inactive.

With `COc1nc(C)nc(NC(=O)NS(=O)(=O)c2ccccc2OCCCl)n1`, the outcome was inactive.

Turning to `O=C(c1ccccc1)C1CCCCC1`, the result was inactive.

Turning to `CC(=O)S[C@@H]1CC2=CC(=O)CC[C@]2(C)[C@H]2CC[C@@]3(C)[C@@H](CC[C@@]34CCC(=O)O4)[C@H]12`, the AC50 is 36.5 µM (active).

Source of the values: PubChem BioAssay (EPA / NIEHS).
